The target of experiment [1] is Estrogen receptor (Homo sapiens) (UniProt P03372). The experiment is described as follows: qHTS assay to identify small molecule antagonists of the estrogen receptor alpha (ER-alpha) signaling pathway (AID 743069; active = well fitted curve in the direction sought with a large enough effect in the signal ratio in the repeat runs, not every such curve was filed as active; the % refers to the signal ratio). As to conditions: HEK293 ER-alpha-UAS-bla, beta-lactamase ratio, antagonist mode; series mostly up to 69.4 µM. The gist of the method: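 Screening used a UAS-driven beta-lactamase reporter integrated into HEK293 cells expressing ER-alpha, stimulated with 17beta-estradiol alongside test compounds over 18 hr at 37C; signal came from LiveBLAzer B/G FRET fluorescence.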
(In qHTS, concentration-response curves come from the screen itself.)

The target is the same in experiment [2]. The experiment is described as follows: qHTS assay to identify small molecule agonists of the estrogen receptor alpha (ER-alpha) signaling pathway (AID 743075). As to conditions: HEK293 ER-alpha-UAS-bla, beta-lactamase FRET ratio, 18 h; series mostly up to 70.1 µM.
Experiment [3] shares this target. The experiment is described as follows: qHTS assay to identify small molecule agonists of the estrogen receptor alpha (ER-alpha) signaling pathway using the BG1 cell line (AID 743079; active = well fitted curve in the direction sought with a large enough effect in the repeat runs; an effect the other way counts as inactive or inconclusive; also: nearly all actives have a fitted effect of over 20% in size). As to conditions: BG1Luc4E2 cells, ERE-luciferase agonist, 22 h; activation: at 70.3 µM (top of the series).
Experiment [4] is described as follows: qHTS assay to identify small molecule antagonists of the estrogen receptor alpha (ER-alpha) signaling pathway using the BG1 cell line (AID 743080). Also: nearly all actives have a fitted effect of over 25% in size. As to conditions: BG1Luc4E2 ERE-luciferase antagonist mode, luminescence; series mostly up to 70.3 µM. The gist of the method:
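After 5 days in phenol-red-free 10% charcoal-stripped FBS medium, BG1-Luc-4E2 cells were seeded, left 24 h at 37 C, co-treated with compounds and 17beta-estradiol for 21.5 h, then assayed for viability and luciferase.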

For another experiment, the target named is Aromatase (Homo sapiens) (UniProt P11511). The experiment is described as follows: qHTS assay to identify aromatase inhibitors (AID 743083; active = well fitted curve in the direction sought with a large enough effect in the repeat runs; an effect the other way counts as inactive or inconclusive; also: nearly all actives have a fitted effect of over 55% in size; also: potency is read from the fitted curve at half-maximal effect). As to conditions: MCF-7 aro ERE, testosterone-driven ERE luciferase, 24 h; series mostly up to 70.3 µM.
Experiment [5] can be described thus: qHTS assay to identify small molecule antagonists of the estrogen receptor alpha (ER-alpha) signaling pathway - cell viability counter screen (AID 743074). Also: nearly all actives have a fitted effect of over 45% in size. Also: potency is read from the fitted curve at half-maximal effect. As to conditions: ERalpha-bla HEK293 viability, CellTiter-Glo luminescence, 18 h; series mostly up to 69.4 µM.
Experiment [6] is described as follows: qHTS assay to identify small molecule antagonists of the estrogen receptor alpha (ER-alpha) signaling pathway using the BG1 cell line - cell viability counter screen (AID 743081; active = well fitted curve in the direction sought with a large enough effect in the repeat runs; an effect the other way counts as inactive or inconclusive;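 also: compound given together with 17beta-estradiol as the ER stimulus; nearly all actives have a fitted effect of over 45% in size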; also: potency is read from the fitted curve at half-maximal effect). As to conditions: BG1Luc4E2 viability, CellTiter-Fluor, 22 h; series mostly up to 70.3 µM.

Results filed as inconclusive are left out. Active and inactive are the calls of the source. Unless noted, calls follow the shape of the full dose curve.

Chain of Estrogen receptor (Homo sapiens) (P03372 whole entry, looked up): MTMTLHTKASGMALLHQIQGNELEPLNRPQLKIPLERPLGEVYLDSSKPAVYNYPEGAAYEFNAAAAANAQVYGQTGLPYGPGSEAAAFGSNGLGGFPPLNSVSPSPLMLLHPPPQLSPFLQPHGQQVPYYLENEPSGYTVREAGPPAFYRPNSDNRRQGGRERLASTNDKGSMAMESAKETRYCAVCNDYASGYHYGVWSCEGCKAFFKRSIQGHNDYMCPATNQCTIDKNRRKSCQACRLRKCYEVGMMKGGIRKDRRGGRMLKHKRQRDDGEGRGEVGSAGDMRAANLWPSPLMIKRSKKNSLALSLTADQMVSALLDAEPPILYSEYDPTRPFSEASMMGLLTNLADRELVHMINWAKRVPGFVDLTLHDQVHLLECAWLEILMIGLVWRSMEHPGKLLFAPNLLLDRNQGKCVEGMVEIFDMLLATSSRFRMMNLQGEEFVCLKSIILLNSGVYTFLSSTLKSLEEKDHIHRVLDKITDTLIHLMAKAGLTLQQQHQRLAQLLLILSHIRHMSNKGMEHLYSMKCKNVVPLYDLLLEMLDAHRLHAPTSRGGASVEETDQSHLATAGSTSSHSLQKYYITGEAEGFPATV
Chain of Aromatase (Homo sapiens) (P11511 whole entry, looked up): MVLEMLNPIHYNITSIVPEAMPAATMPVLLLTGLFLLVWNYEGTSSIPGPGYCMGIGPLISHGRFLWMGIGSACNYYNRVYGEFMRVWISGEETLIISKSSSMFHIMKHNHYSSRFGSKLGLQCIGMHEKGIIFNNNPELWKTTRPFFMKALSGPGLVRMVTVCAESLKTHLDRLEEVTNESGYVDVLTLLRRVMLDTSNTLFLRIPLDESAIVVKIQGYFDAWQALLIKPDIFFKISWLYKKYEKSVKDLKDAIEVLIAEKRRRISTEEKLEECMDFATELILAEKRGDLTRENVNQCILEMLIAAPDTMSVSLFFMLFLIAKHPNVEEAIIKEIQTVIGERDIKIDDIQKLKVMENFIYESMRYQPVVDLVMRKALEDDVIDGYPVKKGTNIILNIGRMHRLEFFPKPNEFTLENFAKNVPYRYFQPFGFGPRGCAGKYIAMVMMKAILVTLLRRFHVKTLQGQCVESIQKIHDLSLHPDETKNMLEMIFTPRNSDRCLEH

As to `C=C[C@]1(C)C[C@@H](OC(=O)CO)[C@]2(C)[C@H](C)CC[C@]3(CCC(=O)[C@H]32)[C@@H](C)[C@@H]1O`, the Potency entry (in experiment [1]; in experiment [2]; in experiment [3]; in experiment [4]; in the experiment with Aromatase (Homo sapiens)) was “inactive” each time.
For `CC(O)[C@@H]1NC(=O)[C@H](CCCCN)NC(=O)[C@@H](Cc2c[nH]c3ccccc23)NC(=O)[C@H](Cc2ccccc2)NC(=O)[C@@H](NC(=O)[C@H](N)Cc2ccccc2)CSSC[C@@H](C(=O)N[C@H](CO)[C@@H](C)O)NC1=O` (some centres not stated), the Potency result (in experiment [5]; in experiment [2]; in experiment [4]; in experiment [6]; in the experiment with Aromatase (Homo sapiens)) was “inactive” each time.
With `C#C[C@]1(O)CC[C@H]2[C@@H]3CCC4=C(CCC(=O)C4)[C@H]3CC[C@@]21C`, the Potency result (in experiment [5]; in experiment [4]; in experiment [6]; with Aromatase (Homo sapiens)) was “inactive” in each case.
Consider `Nc1ncnc2c1ncn2[C@@H]1O[C@H](COP(=O)(O)OP(=O)(O)OP(=O)(O)O)[C@@H](O)[C@H]1O`, for which the Potency in experiment [5] was 6.01 µM (active). Moreover, the Potency entry (in experiment [2]; in experiment [3]; in experiment [6]; in the experiment with Aromatase (Homo sapiens)) was “inactive” throughout.
`COc1ccc(CCNC[C@H](O)c2ccc(O)cc2)cc1OC`: the Potency result in experiment [1], in experiment [5], in experiment [2], in experiment [3], in experiment [4] and in experiment [6] was “inactive” each time. Moreover, the Potency entry in the experiment with Aromatase (Homo sapiens) is “inactive”.
As to `CO[C@H]1C[C@H](O[C@@H]2/C(C)=C/C[C@@H]3C[C@@H](C[C@]4(CC[C@H](C)[C@@H](C5CCCCC5)O4)O3)OC(=O)[C@@H]3C=C(C)/C(=N/O)[C@H]4OC/C(=C\C=C\[C@@H]2C)[C@]43O)O[C@@H](C)[C@@H]1O`, the Potency result (in experiment [5]; in experiment [6]; with Aromatase (Homo sapiens)) was “inactive” throughout.
Consider `Cc1ccccc1OCC(O)CNCCOc1ccc(C(N)=O)cc1` (configuration not stated), for which the Potency result (in experiment [5]; in experiment [6]; with Aromatase (Homo sapiens)) was “inactive” each time.
Regarding `O=C(COc1ccc(Cl)cc1)OCCNC12CC3CC(CC(C3)C1)C2`, the Potency entry in experiment [1], in experiment [5], in experiment [2], in experiment [3], in experiment [4] and in experiment [6] was “inactive” in each case. Also, in the experiment with Aromatase (Homo sapiens), the Potency result is “inactive”.
As to `CCC(=O)O[C@@H]1CC(=O)O[C@H](C)C/C=C/C=C/[C@H](O)[C@H](C)C[C@H](CC=O)[C@H](O[C@@H]2O[C@H](C)[C@@H](O[C@H]3C[C@@](C)(O)[C@@H](OC(=O)CC)[C@H](C)O3)[C@H](N(C)C)[C@H]2O)[C@H]1OC`, the Potency entry (in experiment [5]; in experiment [6]; with Aromatase (Homo sapiens)) was “inactive” each time.
Take `N[C@@H](C(=O)N[C@@H]1C(=O)N2C(C(=O)O)=C(CSc3cn[nH]n3)CS[C@H]12)c1ccc(O)cc1`: the Potency entry (in experiment [5]; in experiment [6]; with Aromatase (Homo sapiens)) was “inactive” each time.
As for `COc1ccc(C(=O)Nc2ccccc2CCC2CCCCN2C)cc1` (configuration not stated), the Potency result (in experiment [1]; in experiment [2]; in experiment [4]; with Aromatase (Homo sapiens)) was “inactive” throughout. The Potency in experiment [6] was 2.98 µM (active).
As for `CCOC(=O)CCC(=O)O[C@H]1[C@H](O[C@@H]2[C@@H](C)[C@H](O[C@H]3C[C@@](C)(OC)[C@@H](O)[C@H](C)O3)[C@@H](C)C(=O)O[C@H](CC)[C@@](C)(O)[C@H](O)[C@@H](C)C(=O)[C@H](C)C[C@@]2(C)O)O[C@H](C)C[C@@H]1N(C)C`, the Potency entry (in experiment [1]; in experiment [5]; in experiment [2]; in experiment [3]; in experiment [4]; with Aromatase (Homo sapiens)) was “inactive” in each case.
On to `CC1=C(/C=C/C(C)=C/C=C/C(C)=C/C=C/C=C(C)/C=C/C=C(C)/C=C/C2=C(C)C[C@@H](O)CC2(C)C)C(C)(C)C[C@H](O)C1`, for which the Potency entry in experiment [5] and in experiment [6] was “inactive” each time.
As to `COC(=O)C1=C(C#N)NC(C)=C(C(=O)OC(C)C)C1c1cccc([N+](=O)[O-])c1` (configuration not stated), the Potency result in experiment [5], in experiment [2], in experiment [3], in experiment [4] and in experiment [6] was “inactive” throughout. Besides, in the experiment with Aromatase (Homo sapiens), the Potency is 29.8 µM (active).
In the case of `CCC(=O)c1ccc2c(c1)N(CCCN1CCN(CCO)CC1)c1ccccc1S2`, the Potency result in experiment [5], in experiment [2], in experiment [3] and in experiment [4] was “inactive” throughout.
For the molecule `CN1CC(O)c2cc(N=NC(N)=O)c(O)cc21` (configuration not stated), the Potency result in experiment [1], in experiment [5], in experiment [2], in experiment [3], in experiment [4] and in experiment [6] was “inactive” in each case. Moreover, the Potency entry with Aromatase (Homo sapiens) is “inactive”.
Consider `CCOC(=O)c1cc(-c2ccccc2)nc2ccc(C)cc12`, for which the Potency result (in experiment [5]; in experiment [2]; in experiment [3]; in experiment [4]; in experiment [6]; in the experiment with Aromatase (Homo sapiens)) was “inactive” each time.
Consider `CN(CC(=O)N1CCOCC1)Cc1c(Cl)cccc1NC(=O)c1ccccc1`, for which the Potency entry in experiment [5], in experiment [2], in experiment [3], in experiment [4] and in experiment [6] was “inactive” each time.
For `CCCCC(F)(F)[C@@]1(O)CC[C@H]2[C@@H](CC(=O)[C@@H]2CCCCCCC(=O)O)O1`, the Potency result in experiment [5], in experiment [3], in experiment [4] and in experiment [6] was “inactive” throughout.
Turning to `COc1ccc2c(=O)c(C)c(-c3ccccc3)oc2c1CN(C)C`, the Potency entry in experiment [5] and in experiment [6] was “inactive” in each case.
With `CNc1cc(OC)c(C(=O)N[C@H]2CCN(Cc3ccccc3)[C@H]2C)cc1Cl`, the Potency result (in experiment [1]; in experiment [5]; in experiment [2]; in experiment [3]; in experiment [4]; with Aromatase (Homo sapiens)) was “inactive” throughout.
On to `CO[C@H]1C[C@H](O[C@H]2[C@H](C)[C@@H](O[C@@H]3O[C@H](C)C[C@H](N(C)C)[C@H]3OC(C)=O)[C@@H](C)C[C@]3(CO3)C(=O)[C@H](C)[C@@H](OC(C)=O)[C@@H](C)[C@@H](C)OC(=O)[C@@H]2C)O[C@@H](C)[C@@H]1OC(C)=O`, for which the Potency entry (in experiment [5]; in experiment [6]; with Aromatase (Homo sapiens)) was “inactive” in each case.
In the case of `CCOC(=O)CN[C@@H](C(=O)N1CC[C@H]1C(=O)NCc1ccc(/C(N)=N/O)cc1)C1CCCCC1`, the Potency entry (in experiment [5]; in experiment [2]; in experiment [3]; in experiment [4]; in experiment [6]; with Aromatase (Homo sapiens)) was “inactive” in each case.
